Growth data for 15 compounds are collected here from PubChem BioAssay (NCI).

Compounds without any hit were thinned out: in the full panel of roughly 83,000, 20% have a hit.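 Treatment: one concentration, 48 hours, 96-well format. Scoring: percent growth, with anything below 10 considered active.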 The source made the active and inactive calls.

This experiment has as its system HL-60(TB) leukemia. Put plainly: NCI-60 one-dose screen, 48 h (100 = growth as untreated, 0 = no growth, -100 = all killed). The note with it: 10 µM unless noted.
For the compound `N#C/C(=C\c1cc(O)c(O)c(O)c1)C(N)=O`, the growth was 69.5% (inactive).

On to `C=C1c2c(Cl)ccc(O)c2C(O)=C2C(=O)[C@]3(O)C(O)=C(C(N)=O)C(=O)[C@@H](N(C)C)[C@@H]3[C@@H](O)[C@H]12`, for which the growth is -24.8% (active).

Regarding `CCOC(=O)c1cc(C)n(-c2ccc(C(=O)O)cc2)c1C`, the growth was 86.2% (inactive).

With `CCCCC(=O)c1ccc(OC)cc1`, the growth was 92.6% (inactive).

With `Cc1cc(C)c2nc3nc(C)cc(C)c3c(N)c2c1`, the growth was 45.8% (inactive).

Consider `COC(=O)c1ccc2c(C(=Nc3ccc(N(C)C(=O)CN4CCN(C)CC4)cc3)c3ccccc3)c(O)[nH]c2c1`, for which the growth was 70.8% (inactive).

Take `NN=C(c1ccc(Cl)cc1)c1ccc(Cl)cc1`: the growth was 131% (inactive).

Consider `Nc1cc2c([nH]c[n+]2CC#CCCl)c(SCC#CCCl)n1`, for which the growth is -17.8% (active).

Take `COC(=O)c1ccc2c(c1)c1c(C)c3ccncc3c(C)c1n2C`: the growth is 32.5% (inactive).

As for `COc1cc2nc(-c3ccc(C(F)(F)F)cc3)cc(OCCCN3CCOCC3)c2cc1OC`, the growth was 32.5% (inactive).

Turning to `O=C1OCC2=C1C(c1cccc(F)c1)c1cc3c(cc1N2CCO)CCC3` (stereo not given), the growth is -29.8% (active).

As to `COc1ccc(/C(C)=C(/c2ccc(OCCCN(C)C)cc2)c2ccc(OC(=O)c3ccccc3)cc2)cc1`, the growth is 62.8% (inactive).

Regarding `NC(CSC(c1ccccc1)(c1ccccc1)c1ccc(F)cc1)C(=O)O` (stereo not given), the growth is -39.2% (active).

On to `Cc1nn(-c2cccc(Cl)c2)c(C)c1N=Nc1ccc(Br)cc1`, for which the growth is 77.9% (inactive).

For the compound `Cc1[nH]n(C(=O)c2ccncc2)c(=O)c1N=Nc1ccc(O)c(C(=O)O)c1`, the growth was 53.4% (inactive).
